dFosB activator = activators of delta FosB homodimer, primary screen, biochemical, fluorescence polarization, TAMRA-CDK5 oligo, single point; AID 493131, 2011; Protein FosB (Mus musculus), P13346; hit rate 0.99% among 340,000; purified delta FosB; percent of positive-control signal above neutral wells; activation, % at 25 µM;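 active = mean activation above about 17%, with every replicate also reaching it, limit read from the data, passing the limit was not always enough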
GRIN3A LBD mod = binders of NR3A ligand-binding domain, primary screen, biophysical, differential scanning fluorimetry, uHTS. hit rate 2.5% among 340,000. NR3A LBD differential scanning fluorimetry, Tm shift; 0% = protein alone, 100% = glycine-bound protein. Tm shift relative to glycine control, % at 25 µM;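 active = melting temperature shift of at least 10% of the positive control shift, at one fixed dose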
TPT1 inhibitor = Candida albicans TPT1 enzyme inhibitors, primary screen, biochemical, fluorescence polarization; hit rate 0.81% among 300,000; recombinant caTPT1, FP RNA substrate dephosphorylation; AID 1962, 2009; inhibition, % at 5 µM; tRNA 2'-phosphotransferase TPT1 (Candida albicans SC5314);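 active = inhibition above the mean of all tested compounds plus 3 SD, set per screening campaign, cut at about 24% in these data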;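 also: plate controls were DMSO alone for no effect and ferristatin control at 100 nM for full effect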
EBNA-1 inhibitor = EBNA-1 DNA-binding inhibitors, primary screen, biochemical, fluorescence polarization; inhibition, % at 14.8 µM; hit rate 0.34% among 300,000; in the data active = inhibition above about 28%
ZTA DNA inh = blocks Epstein-Barr virus ZTA, an EBNA-1 counter-screen; P03206; AID 2234; inhibition, % at 11 µM; ZTA-DNA binding, fluorescence polarization; hit rate 0.15% among 320,000; in the data active = inhibition above about 33%
Target sequence (P03206 whole entry, looked up): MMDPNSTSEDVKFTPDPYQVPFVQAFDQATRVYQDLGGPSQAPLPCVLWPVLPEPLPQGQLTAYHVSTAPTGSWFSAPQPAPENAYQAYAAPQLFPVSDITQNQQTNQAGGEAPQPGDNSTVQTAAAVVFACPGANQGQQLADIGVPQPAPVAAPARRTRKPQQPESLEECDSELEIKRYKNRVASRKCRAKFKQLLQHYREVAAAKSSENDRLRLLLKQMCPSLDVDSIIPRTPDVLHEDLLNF
Rpn11 inh = Rpn11 (PSMD14) deubiquitinase inhibitors, primary screen, biochemical, fluorescence polarization, uHTS; 26S proteasome non-ATPase regulatory subunit 14 (Homo sapiens), O00487; human 26S proteasome, Ub4-pepOG fluorescence polarization; 20S core pre-blocked with epoxomicin; inhibition, % at 20 µM; hit rate 0.59% among 360,000; AID 588493, 2011;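 active = inhibition at 20 µM, scaled to each plate's controls, above about 33%, limit read from the data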
EBNA-1 confirm = EBNA-1 DNA-binding inhibitors, retest, confirmation, biochemical, fluorescence polarization, triplicate | hit rate 35% among 830 | Recombinant EBNA-1 DBD, Cy5-DNA fluorescence polarization | shares compounds with EBNA-1 inhibitor | AID 2292, 2010 | inhibition, % at 14.8 µM;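 active = mean inhibition across replicates above a set limit taken from the earlier primary screen, cut at about 28% in these data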;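 also: plate controls were EBNA-1 protein with DMSO for no effect and wells lacking EBNA-1 for full effect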
ZTA DNA inh trip = EBV Zta DNA binding inhibitors, counter-screen for EBNA-1 inhibitor project, biochemical, fluorescence polarization, triplicate. shares compounds with EBNA-1 inhibitor. Zta-ZRE DNA binding, Cy5 fluorescence polarization. inhibition, % at 11.1 µM. 830 tested, under 10 active. AID 2328, 2010;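 active = mean inhibition over triplicates above a set limit taken from the primary EBNA-1 screen, cut at about 37% in these data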;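 also: purified full length Zta protein with Cy5 labeled ZRE DNA probe; 0% = Zta with DMSO and 100% = wells lacking Zta protein; inhibitors lower polarization by freeing the labeled DNA probe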
Active calls of the source: *; ? = inconclusive; · = no result shown. In the library only some 4.5% were active in any assay of this set; here they are far more common.

SMILES | dFosB activator | GRIN3A LBD mod | TPT1 inhibitor | EBNA-1 inhibitor | ZTA DNA inh | Rpn11 inh | EBNA-1 confirm | ZTA DNA inh trip
O=C(Nc1nnc(-c2ccc(Br)cc2)o1)c1cccc(N2C(=O)CCC2=O)c1 | -8 | -5 | 1 | -13 | 3 | 1 | · | ·
COc1ccc(/C=C/C(=O)NC(=S)Nc2ccc(S(N)(=O)=O)cc2)cc1 | 6 | 2 | 3 | 33* | 31 | 4 | 39* | 37*
COc1ccc(CCNCC(=O)Nc2ccc(OC(F)(F)F)cc2)cc1OC | 2 | 2 | -2 | -2 | -5 | 4 | · | ·
Cc1ccccc1N(C(=O)c1snc(C(N)=O)c1N)C(C(=O)NCC1CCCO1)c1ccc(N(C)C)cc1 (stereo not given) | -8 | -2 | -4 | 28* | 6 | 4 | 123* | 10
Cc1cc(C)c(C(=O)C(C)OC(=O)c2ccc(Cl)nc2)cc1C (stereo not given) | -12 | 0 | 2 | 5 | 6 | -8 | · | ·
Nc1ccnc(=O)[nH]1 | 6 | 3 | 1 | 8 | -9 | -2 | · | ·
Cc1ccc(NC(=O)Cn2cc(S(=O)(=O)c3ccc(F)cc3)c(=O)c3cc(F)ccc32)cc1 | -8 | 2 | 1 | 29* | -1 | 2 | 47* | 0
O=[N+]([O-])c1ccccc1OCCNCc1ccccc1 | 1 | -3 | 0 | 3 | 9 | -3 | · | ·
N#Cc1c2c(c(Nc3ccc(O)cc3)n3c1nc1ccccc13)CCC2 | -2 | -8 | -2 | 39* | -3 | 10 | 15 | 0
COc1ccccc1Nc1nnc(SCC(=O)Nc2cc(C)on2)s1 | -2 | 2 | 0 | 35* | -3 | 2 | 21 | 4
CCn1c2ccccc2c2cc(NC(=O)COC(=O)c3ccccc3F)ccc21 | 2 | -7 | 2 | 37* | 6 | 2 | 25 | -4
N/C(=N\OC(=O)COc1ccc2ccccc2c1Br)c1ccncc1 | · | · | -1 | 12 | -5 | · | · | ·
c1ccc(-c2csc(-c3ccc(-c4csnn4)cc3)n2)cc1 | 0 | 19* | 0 | 57* | 20 | -2 | 46* | 11
Cc1ccccc1NC(=O)c1ccc(N/N=C/c2ccccc2O)c([N+](=O)[O-])c1 | 9 | -2 | 2 | 5 | 13 | 8 | · | ·
COc1ccc(NC(=O)COC(=O)c2ccc(OCc3ccccc3Cl)c(OC)c2)c(OC)c1 | -14 | 1 | -3 | 32* | -4 | 7 | -8 | -9
CCN=C(NS(=O)(=O)c1ccc(Br)cc1)c1ccc(Cl)cc1 | -2 | -1 | 4 | -12 | -17 | 2 | · | ·
C=CCNC(=O)C1CC1(c1cccc(C)c1)c1cccc(C)c1 (stereo not given) | · | 1 | -3 | -1 | -1 | -7 | · | ·
CCN(CC)c1ccc(S(=O)(=O)N2CCCCC2)cc1NC(=O)CN1C(=O)NC2(CCCC2)C1=O | -11 | 3 | -4 | -3 | -1 | -2 | · | ·
COc1ccc(S(=O)(=O)N2CCOCC2)cc1NC(=O)c1ccc(Cl)cc1 | 0 | -3 | -4 | 44* | -9 | 0 | 32* | -7
COc1ccc(OC)c(NC(=O)COC(=O)/C=C/c2ccc(Cl)cc2)c1 | -3 | -10 | 1 | 42* | -15 | 5 | 15 | 9
NC(=O)c1cccc(NC(=O)Nc2ccc(Cl)cc2)c1 | -5 | 24* | 3 | 38* | 7 | -2 | 7 | 5
Cc1ccccc1NC(=O)Cn1c(=O)n(Cc2ccccc2)c(=O)c2c(C)c(C)sc21 | ? | -6 | 4 | 37* | 2 | 3 | 26 | -4
CCOC(=O)c1oc2ccccc2c1NC(=O)c1ccc(S(=O)(=O)N2CCCC2)cc1 | -8 | 2 | -2 | 37* | -8 | 0 | 47* | 0

Screening results as filed in PubChem BioAssay.
